The text below walks through data of PMC8384837, “Expanding the binding specificity for RNA recognition by a PUF domain”.

Holding throughout (experiment): yeast three-hybrid, YBZ-1, SC-Leu-His + 0.5 mM 3-AT, 4 days
Common to all, as to conditions: tags: N-Gal4 AD-HA kept; label: inside an RPR1-promoter hybrid RNA with tandem MS2 sites; ssRNA

Assay [1] addresses PUM1 PUF domain R1-HKR (Homo sapiens, UniProt Q14671 828-1176, S863H;R864K;Q867R). The gist of the method: (§1)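 The interaction score is the log change in how often each variant appears, from input to selection. Frequencies came from PCR-amplified, Illumina-sequenced repeat regions of Pumilio-1 PUF domain libraries grown in strain YBZ-1 (LexA–MS2 coat fusion, HIS3 reporter) alongside matching RNA elements. Input plates were SC-Leu and selection plates were SC-Leu-His + 0.5 mM 3-AT, each for four days, and the log2 calculation used a pseudocount of 1 where a variant was absent.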

In assay [2] the target is PUM1 PUF domain R1-TLE (Homo sapiens, UniProt Q14671 828-1176, S863T;R864L;Q867E). In a few lines: as §1
The target of assay [3] is PUM1 PUF domain R1-KMR (Homo sapiens, UniProt Q14671 828-1176, S863K;R864M;Q867R). The gist of the method:
as §1

For assay [4], the target named is PUM1 PUF domain R1-RQE (Homo sapiens, UniProt Q14671 828-1176, S863R;R864Q;Q867E). In a few lines: as §1
Assay [5] deals with PUM1 PUF domain R1-KCT (Homo sapiens, UniProt Q14671 828-1176, S863K;R864C;Q867T). The gist of the method:
as §1

For assay [6], the target named is PUM1 PUF domain R2-LWD (Homo sapiens, UniProt Q14671 828-1176, N899L;Y900W;Q903D). The gist of the method:
as §1

Assay [7] addresses PUM1 PUF domain R7-GCL (Homo sapiens, UniProt Q14671 828-1176, S1079G;N1080C;E1083L). The gist of the method:
as §1

For assay [8], the target named is PUM1 PUF domain R7-KSS (Homo sapiens, UniProt Q14671 828-1176, S1079K;N1080S;E1083S). In a few lines:
as §1

In assay [9] the target is PUM1 PUF domain R7-KRA (Homo sapiens, UniProt Q14671 828-1176, S1079K;N1080R;E1083A). The gist of the method: as §1
The target of assay [10] is PUM1 PUF domain R7-RCK (Homo sapiens, UniProt Q14671 828-1176, S1079R;N1080C;E1083K). In a few lines: as §1
Assay [11] has as its target PUM1 PUF domain R5-KSM (Homo sapiens, UniProt Q14671 828-1176, C1007K;R1008S;Q1011M). The gist of the method: as §1
In assay [12] the target is PUM1 PUF domain R5-RPC (Homo sapiens, UniProt Q14671 828-1176, C1007R;R1008P;Q1011C). The gist of the method:
as §1

Assay [13] has as its target PUM1 PUF domain R3-GYV (Homo sapiens, UniProt Q14671 828-1176, C935G;R936Y;Q939V). In a few lines:
as §1

For assay [14], the target named is T1, PUM1 PUF domain R6-MFS (Homo sapiens, UniProt Q14671 828-1176, N1043M;Y1044F;Q1047S).
T1 sequence: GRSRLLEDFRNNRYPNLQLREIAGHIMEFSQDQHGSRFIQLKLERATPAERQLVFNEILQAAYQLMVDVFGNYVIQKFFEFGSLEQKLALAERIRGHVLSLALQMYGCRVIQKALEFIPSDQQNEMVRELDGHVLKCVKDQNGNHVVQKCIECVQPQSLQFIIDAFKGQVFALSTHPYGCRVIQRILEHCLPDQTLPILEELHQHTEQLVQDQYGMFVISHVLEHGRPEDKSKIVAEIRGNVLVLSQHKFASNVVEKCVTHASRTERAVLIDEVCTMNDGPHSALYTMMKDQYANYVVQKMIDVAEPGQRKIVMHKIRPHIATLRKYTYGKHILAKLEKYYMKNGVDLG
The gist of the method: as §1

Assay [15] deals with PUM1 PUF domain R8-HYR (Homo sapiens, UniProt Q14671 828-1176, N1122H;Q1126R). In a few lines: as §1
The target in assay [16] is PUM1 PUF domain R8-KWV (Homo sapiens, UniProt Q14671 828-1176, N1122K;Y1123W;Q1126V). In a few lines: as §1
For assay [17], the target named is PUM1 PUF domain R4-APN (Homo sapiens, UniProt Q14671 828-1176, N971A;H972P;Q975N). In a few lines: as §1
The target of assay [18] is PUM1 PUF domain R4-WFS (Homo sapiens, UniProt Q14671 828-1176, N971W;H972F;Q975S). The gist of the method:
as §1

In assay [19] the target is PUM1 PUF domain R4-GNH (Homo sapiens, UniProt Q14671 828-1176, N971G;H972N;Q975H). In a few lines: as §1

For the sequence “GGCUAGAACUAGUGGAUCCCCCGGCGCCCGGCGGCUCGAGCCCGGGUAAGUGUAAAUUGUCUGCAUGCCGCCGGGCGCCAUGCCUGCAGGUCGACUCUAGAAAACAUG”, the binding signal is 3.25 log2 enrichment (interaction score) in assay [1], 4.15 log2 enrichment (interaction score) in assay [2] and 6.29 log2 enrichment (interaction score) in assay [3].

With “GGCUAGAACUAGUGGAUCCCCCGGCGCCCGGCGGCUCGAGCCCGGGUAAGUGUAAAUCGUCUGCAUGCCGCCGGGCGCCAUGCCUGCAGGUCGACUCUAGAAAACAUG”, the binding signal in [4] is 2.21 log2 enrichment (interaction score); in [5] it was 6.39 log2 enrichment (interaction score).

For “GGCUAGAACUAGUGGAUCCCCCGGCGCCCGGCGGCUCGAGCCCGGGUAAGUGUAAAUGGUCUGCAUGCCGCCGGGCGCCAUGCCUGCAGGUCGACUCUAGAAAACAUG”, the binding signal in [4] was 1.2 log2 enrichment (interaction score); in assay [5], 3.31 log2 enrichment (interaction score); in assay [2] it was 3.5 log2 enrichment (interaction score).

For the sequence “GGCUAGAACUAGUGGAUCCCCCGGCGCCCGGCGGCUCGAGCCCGGGUAAGUGUAAAAAGUCUGCAUGCCGCCGGGCGCCAUGCCUGCAGGUCGACUCUAGAAAACAUG”, the binding signal in assay [6] is 5.97 log2 enrichment (interaction score).

Take “GGCUAGAACUAGUGGAUCCCCCGGCGCCCGGCGGCUCGAGCCCGGGUAAGUUUAAAUAGUCUGCAUGCCGCCGGGCGCCAUGCCUGCAGGUCGACUCUAGAAAACAUG”: the figures for the binding signal in assay [7], in [8] and in [9] were 2.65 log2 enrichment (interaction score), 4.3 log2 enrichment (interaction score) and 3.25 log2 enrichment (interaction score), respectively.

With “GGCUAGAACUAGUGGAUCCCCCGGCGCCCGGCGGCUCGAGCCCGGGUAAGUCUAAAUAGUCUGCAUGCCGCCGGGCGCCAUGCCUGCAGGUCGACUCUAGAAAACAUG”, the binding signal is 2.54 log2 enrichment (interaction score) in assay [8], 5.25 log2 enrichment (interaction score) in assay [9] and 4.15 log2 enrichment (interaction score) in assay [10].

Consider “GGCUAGAACUAGUGGAUCCCCCGGCGCCCGGCGGCUCGAGCCCGGGUAAGUGUCAAUAGUCUGCAUGCCGCCGGGCGCCAUGCCUGCAGGUCGACUCUAGAAAACAUG”, for which the binding signal in assay [11] is 3.66 log2 enrichment (interaction score); in [12] it was 1.49 log2 enrichment (interaction score).

In the case of “GGCUAGAACUAGUGGAUCCCCCGGCGCCCGGCGGCUCGAGCCCGGGUAAGUGUAAAUAGUCUGCAUGCCGCCGGGCGCCAUGCCUGCAGGUCGACUCUAGAAAACAUG”, the binding signal in assay [13] was 3.26 log2 enrichment (interaction score); in [14] it was 3 log2 enrichment (interaction score); in assay [15], 2.29 log2 enrichment (interaction score); in [16], 5.94 log2 enrichment (interaction score); in [17] it was 4.29 log2 enrichment (interaction score).

In the case of “GGCUAGAACUAGUGGAUCCCCCGGCGCCCGGCGGCUCGAGCCCGGGUAAGUGUUAAUAGUCUGCAUGCCGCCGGGCGCCAUGCCUGCAGGUCGACUCUAGAAAACAUG”, the binding signal in [12] is 2.17 log2 enrichment (interaction score).

On to “GGCUAGAACUAGUGGAUCCCCCGGCGCCCGGCGGCUCGAGCCCGGGUAAGUGUAUAUAGUCUGCAUGCCGCCGGGCGCCAUGCCUGCAGGUCGACUCUAGAAAACAUG”, for which the binding signal was 3.06 log2 enrichment (interaction score) in assay [18] and 3.07 log2 enrichment (interaction score) in [19].

On to “GGCUAGAACUAGUGGAUCCCCCGGCGCCCGGCGGCUCGAGCCCGGGUAAGCGUAAAUAGUCUGCAUGCCGCCGGGCGCCAUGCCUGCAGGUCGACUCUAGAAAACAUG”, for which, in [16], the binding signal is 5.88 log2 enrichment (interaction score).

With “GGCUAGAACUAGUGGAUCCCCCGGCGCCCGGCGGCUCGAGCCCGGGUAAGUGUACAUAGUCUGCAUGCCGCCGGGCGCCAUGCCUGCAGGUCGACUCUAGAAAACAUG”, in assay [17], the binding signal was 1.7 log2 enrichment (interaction score).

For “GGCUAGAACUAGUGGAUCCCCCGGCGCCCGGCGGCUCGAGCCCGGGUAAGUAUAAAUAGUCUGCAUGCCGCCGGGCGCCAUGCCUGCAGGUCGACUCUAGAAAACAUG”, in assay [10], the binding signal is 2.31 log2 enrichment (interaction score).
